Measured values as given in PubChem BioAssay (NCI).
Values joined by “and” are separate entries in the source; they are usually repeats but may differ in a detail not shown here. Equal values may be shown once. The panel holds about 79,000 compounds, 15% with a hit somewhere; the sample as a whole holds those more often. Rule as the data show it: active = growth inhibition above about 70%; inactive = the rest.

Tests used:
[1] = NCI Yeast Anticancer Drug Screen. Data for the rad50 strain (AID 155);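 also: 0% = growth of vehicle-only cultures of the same strain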; conditions: S. cerevisiae rad50 strain growth inhibition; at 50.0 µM; stronger effect = higher value
How it was run: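 Compounds were tested on a yeast strain with an engineered DNA damage repair alteration; the reported value is growth inhibition normalised to vehicle treatment.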

[2] = NCI Yeast Anticancer Drug Screen. Data for the mec2-1 strain (AID 157); conditions: S. cerevisiae mec2-1 strain, at 50.0 µM, stronger effect = higher value
How it was run: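 Readout is yeast growth inhibition, normalised to vehicle-treated controls, in the mec2-1 strain exposed to compound.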

[3] = NCI Yeast Anticancer Drug Screen. Data for the sgs1 mgt1 strain (AID 161);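 also: 0% = growth of cultures given vehicle only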; conditions: S. cerevisiae sgs1 mgt1 strain, at 50.0 µM, stronger effect = higher value
How it was run: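 Percent growth inhibition was derived by comparing compound-exposed mutant yeast with vehicle-exposed cultures. The strain carries alterations in DNA damage repair.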

[4] = NCI Yeast Anticancer Drug Screen. Data for the bub3 strain (AID 167); conditions: S. cerevisiae bub3 mutant strain, at 50.0 µM, stronger effect = higher value
How it was run: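 Growth of a checkpoint-deficient yeast mutant is measured after compound exposure. Values represent inhibition relative to vehicle.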

[5] = NCI Yeast Anticancer Drug Screen. Data for the mlh1 rad18 strain (AID 175); conditions: S. cerevisiae mlh1 rad18 strain growth inhibition; at 50.0 µM; stronger effect = higher value
How it was run: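 Test agents were incubated with a yeast strain of defined genotype (DNA damage repair defect). Inhibition of growth was derived by comparison with vehicle-exposed cultures.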

[6] = NCI Yeast Anticancer Drug Screen. Data for the cln2 rad14 strain (AID 165);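 also: 0% = growth equal to vehicle treated cultures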; conditions: S. cerevisiae cln2 rad14 strain, at 50.0 µM, stronger effect = higher value
How it was run: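 Relative to vehicle controls, growth inhibition of compound-treated cln2 rad14 yeast was recorded.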

Measured: growth inhibition

NC(CCCc1ccc(N(CCCl)CCCl)cc1)C(=O)O (configuration not stated)
inactive: [1] -1.55% | [2] -3.45% | [3] 8.75% | [4] -6.15% | [5] -8.3%

O=C1CC2OCC=C3CN4CCC56c7ccccc7N1C5C2C3CC46 (configuration not stated) (tested in a mixture with another compound)
inactive: [1] 25% and 2.65% and 6.9% | [2] -7.15% and 22.6% and -14.6% | [3] -15.7% and -7.3% and -9.45% | [4] 3.35% and 5.1% and -9.9% | [5] 5.7% and 9.45% and 10.1%

CSC(SC)=C1C(=O)NC(=O)NC1=O
inactive: [1] -11.8% | [2] 1.65% | [3] 1.7% | [6] 10.2% | [5] -16.4%

CC1(C)OP23(NC(=O)OC2(C(F)(F)F)c2ccccc2O3)OC1(C)C (configuration not stated)
inactive: [1] -14.6% | [2] -13.5% | [3] -40.5% | [6] -4.1% | [5] -27.4%

CC[As](=O)(O)c1ccc(I)cc1
inactive: [1] 3.6% | [2] -8.4% | [3] -1.95% | [6] -11.8% | [4] 12.8% | [5] 5.95%

CN1CCN(C)C(N2CCOCC2)C(C)(C)C1 (configuration not stated)
inactive: [1] 15.4% | [2] -4.2% | [3] -8.15% | [6] -9.45% | [4] 0.85% | [5] 2.85%

COC1=N[C@]2(O)C[C@]3(C)[C@@H](O)CC[C@H]3[C@@H]3CCC4=CC(=O)CC[C@]4(C)[C@]32S1
inactive: [1] 7.4% | [2] 10.6% | [3] 2.3% | [6] -22.7% | [5] 3.2%

CC(C)(C)C1(C)CN(N=O)C(=O)O1 (configuration not stated)
inactive: [1] -5.05% | [2] -9.7% | [3] -9.5% | [6] -26.1% | [4] 5.85% | [5] -15.5%

CCOP(=O)(OCC)/C(C#N)=C/c1ccoc1
inactive: [1] -36% | [2] -5.8% | [3] -58.2% | [4] -29.9% | [5] -51%

NCCN.O=C([O-])C(=O)[O-].O=C([O-])C(=O)[O-].[Co+3].[K+]
inactive: [1] 0.2% | [2] -8.5% | [3] 10.2% | [4] 5.1% | [5] -2.4%

O=C([O-])Cc1ccccc1.O=[N+]([O-])O.[Co+3].[NH2-].[NH2-].[NH2-].[NH2-].[NH2-]
inactive: [1] 13.1% | [2] 12.5% | [3] 21.3% | [6] 11.9% | [5] -5.9%

O=[N+]([O-])O.[Sm]
inactive: [1] 12.3% | [2] 3.95% | [3] 26.8% | [6] 17.1% | [4] 15.7% | [5] -18.4%

O=c1oc2ccccc2c(O)c1C(c1ccc(O)cc1)c1c(O)c2ccccc2oc1=O
inactive: [1] -1.35% | [2] 3.1% | [3] -6.4% | [6] -2.95% | [4] -3% | [5] -33.9%

Cc1cc(Cl)ccc1[NH-].Cc1cc(Cl)ccc1[NH-].[Cl][Pt+2][Cl]
inactive: [1] 35.3% | [2] 12.6% | [3] 30.8% | [6] 2.05% | [4] 18.3% | [5] 30.2%

c1ccc(N2CCN(Cc3c[nH]c4ccccc34)CC2)cc1
inactive: [1] 7.9% | [2] 1.9% | [3] 7.55% | [6] -26.6% | [4] 0.85% | [5] -9.6%

COc1ccc([Se]c2ccc(OC)cc2)cc1
inactive: [1] 0% | [2] -15.5% | [3] -7.15% | [6] -13.6% | [5] -4.55%

Cn1ccnc1C[N-]Cc1nccn1C.O=[N+]([O-])[O-].O=[N+]([O-])[O-].[Cu+2]
inactive: [1] 18.2% | [2] 7.5% | [3] -1.35% | [4] -5.35% | [5] 5.5%

N.N.N.N.[Co+3].[O-][Cl+3]([O-])([O-])[O-].[OH3+].[OH3+]
inactive: [1] -25.4% | [2] -1.15% | [3] -22.3% | [6] 13.9% | [5] -13.6%

Nc1ccc([N+](=O)[O-])cc1Cl
inactive: [1] 11.8% | [2] -7.3% | [3] 45.2% | [6] 19% | [5] 34%

COP1(=O)OCC(C)(C)CO1
inactive: [1] 16.4% | [2] -2.05% | [3] 12.7% | [4] -1.55% | [5] 35.8%

C[N+](C)(C)Cc1ccc2ccccc2c1Br
inactive: [1] 30.3% | [2] 7.05% | [3] 10.2% | [4] 0.2% | [5] 20.6%

O=C(O)CCC(=O)O.[Ni]
inactive: [1] -29.1% | [2] -17.1% | [3] -27% | [4] -31.2% | [5] -18.3%
